In publication PMC12820563, “FoxP3 forms a head-to-head dimer in vivo and stabilizes its multimerization on adjacent microsatellites” one finds binding signal data, which are given here for 32 sequences.

Whole data set: some 16,000 sequences, median “rpm ratio (pull-down/input)” near 0.5, cut for the highest 2% near 5.5. Shown is part of a subset that was picked to be rich in the highest values.

This assay concerns the target T1, MBP-FoxP3dN (Mus musculus, UniProt Q99JB6 188-423).
T1 sequence: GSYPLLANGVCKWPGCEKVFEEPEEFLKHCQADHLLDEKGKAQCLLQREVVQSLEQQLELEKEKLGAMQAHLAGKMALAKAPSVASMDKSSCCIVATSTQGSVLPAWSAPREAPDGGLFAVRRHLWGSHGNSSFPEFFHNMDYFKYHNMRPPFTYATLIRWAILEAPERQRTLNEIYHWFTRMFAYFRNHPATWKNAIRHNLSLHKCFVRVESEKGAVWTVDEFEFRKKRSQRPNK
The assay is described as follows: PD-seq (MBP pull-down with sequencing); 20 mM Tris-HCl pH 7.5, 100 mM NaCl, 1.5 mM MgCl2, 0.4 uM protein, 0.1 uM dsDNA library, 30 min, room temperature, amylose pull-down; high values mean tight binding. To be noted: protein: recombinant; tags: His6-MBP; chain copies: 2; dsDNA, one strand shown. The procedure, abridged: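 Binding is the reads-per-million enrichment of pull-down relative to input, pooled across replicates. For this, 0.4 µM His6-MBP-tagged mouse FoxP3 or FoxP1 fragment lacking the N-terminus, made in E. coli, was incubated with 0.1 µM Klenow-filled double-stranded degenerate DNA library for 30 min at room temperature in Tris pH 7.5 buffer with NaCl and MgCl2. Complexes bound to amylose resin were washed three times before proteinase K released the DNA for PCR barcoding and Illumina sequencing.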
Consider “GATGATTGTTCTCCCAGCTGATGAATTTGTCTTCTCGAGTAAACAAATTTTCCTAATCTTTCTGTTCAAGCGCCATCTAC”, for which the binding signal is 4.22 RPM ratio (pull-down/input). With “GATGATTGTTCTCCCAGCTGATGAATTCTGTTGGTCGAGTAAACAAATTTTCCTAATCTTTCTGTTCAAGCGCCATCTAC” the figure was 5.56 RPM ratio (pull-down/input); with “GATGATTGTTCTCCCAGCTGATGAATTCACGGTTTCGAGTAAACAAATTTTCCTAATCTTTCTGTTCAAGCGCCATCTAC”, 0.47 RPM ratio (pull-down/input); with “GATGATTGTTCTCCCAGCTGATGAATTGTGGACCTCGAGTAAACAAATTTTCCTAATCTTTCTGTTCAAGCGCCATCTAC”, 0.571 RPM ratio (pull-down/input). On to “GATGATTGTTCTCCCAGCTGATGAATTTTATTTATCGAGTAAACAAATTTTCCTAATCTTTCTGTTCAAGCGCCATCTAC”, for which the binding signal was 6.95 RPM ratio (pull-down/input). The same measure for “GATGATTGTTCTCCCAGCTGATGAATTGAATTGATCGAGTAAACAAATTTTCCTAATCTTTCTGTTCAAGCGCCATCTAC”: 0.917 RPM ratio (pull-down/input); for “GATGATTGTTCTCCCAGCTGATGAATTCTTTGCTTCGAGTAAACAAATTTTCCTAATCTTTCTGTTCAAGCGCCATCTAC”: 0.407 RPM ratio (pull-down/input); for “GATGATTGTTCTCCCAGCTGATGAATTTTTTGTATCGAGTAAACAAATTTTCCTAATCTTTCTGTTCAAGCGCCATCTAC”: 0.521 RPM ratio (pull-down/input).

As to “GATGATTGTTCTCCCAGCTGATGAATTATATTTGTCGAGTAAACAAATTTTCCTAATCTTTCTGTTCAAGCGCCATCTAC”, the binding signal is 5.66 RPM ratio (pull-down/input). With “GATGATTGTTCTCCCAGCTGATGAATTTGGGTTGTCGAGTAAACAAATTTTCCTAATCTTTCTGTTCAAGCGCCATCTAC” the figure was 1.1 RPM ratio (pull-down/input). With “GATGATTGTTCTCCCAGCTGATGAATTAGTCTGATCGAGTAAACAAATTTTCCTAATCTTTCTGTTCAAGCGCCATCTAC”, the binding signal was 0.373 RPM ratio (pull-down/input).

Turning to “GATGATTGTTCTCCCAGCTGATGAATTTACCGCATCGAGTAAACAAATTTTCCTAATCTTTCTGTTCAAGCGCCATCTAC”, the binding signal was 1.17 RPM ratio (pull-down/input). The same measure for “GATGATTGTTCTCCCAGCTGATGAATTCTGTTTGTCGAGTAAACAAATTTTCCTAATCTTTCTGTTCAAGCGCCATCTAC”: 6.99 RPM ratio (pull-down/input). For the sequence “GATGATTGTTCTCCCAGCTGATGAATTGCGCCATTCGAGTAAACAAATTTTCCTAATCTTTCTGTTCAAGCGCCATCTAC”, the binding signal is 6.51 RPM ratio (pull-down/input). The same measure for “GATGATTGTTCTCCCAGCTGATGAATTAGTGTTGTCGAGTAAACAAATTTTCCTAATCTTTCTGTTCAAGCGCCATCTAC”: 3.93 RPM ratio (pull-down/input); for “GATGATTGTTCTCCCAGCTGATGAATTGTTATTATCGAGTAAACAAATTTTCCTAATCTTTCTGTTCAAGCGCCATCTAC”: 5.54 RPM ratio (pull-down/input). The same measure for “GATGATTGTTCTCCCAGCTGATGAATTTCATAGTTCGAGTAAACAAATTTTCCTAATCTTTCTGTTCAAGCGCCATCTAC”: 0.583 RPM ratio (pull-down/input).

Turning to “GATGATTGTTCTCCCAGCTGATGAATTGGTTTGCTCGAGTAAACAAATTTTCCTAATCTTTCTGTTCAAGCGCCATCTAC”, the binding signal was 4.24 RPM ratio (pull-down/input).

Turning to “GATGATTGTTCTCCCAGCTGATGAATTTGTTTGATCGAGTAAACAAATTTTCCTAATCTTTCTGTTCAAGCGCCATCTAC”, the binding signal is 5.99 RPM ratio (pull-down/input). The same measure for “GATGATTGTTCTCCCAGCTGATGAATTCGCATTTTCGAGTAAACAAATTTTCCTAATCTTTCTGTTCAAGCGCCATCTAC”: 4.25 RPM ratio (pull-down/input); for “GATGATTGTTCTCCCAGCTGATGAATTTACCGGATCGAGTAAACAAATTTTCCTAATCTTTCTGTTCAAGCGCCATCTAC”: 0.251 RPM ratio (pull-down/input). On to “GATGATTGTTCTCCCAGCTGATGAATTCCAGCATTCGAGTAAACAAATTTTCCTAATCTTTCTGTTCAAGCGCCATCTAC”, for which the binding signal is 4.11 RPM ratio (pull-down/input). With “GATGATTGTTCTCCCAGCTGATGAATTATGTCTGTCGAGTAAACAAATTTTCCTAATCTTTCTGTTCAAGCGCCATCTAC” the figure was 1.14 RPM ratio (pull-down/input). With “GATGATTGTTCTCCCAGCTGATGAATTTGAGCATTCGAGTAAACAAATTTTCCTAATCTTTCTGTTCAAGCGCCATCTAC” the figure was 5.36 RPM ratio (pull-down/input).

As to “GATGATTGTTCTCCCAGCTGATGAATTTCCCGCATCGAGTAAACAAATTTTCCTAATCTTTCTGTTCAAGCGCCATCTAC”, the binding signal was 0.913 RPM ratio (pull-down/input).

For the sequence “GATGATTGTTCTCCCAGCTGATGAATTTGTTTATTCGAGTAAACAAATTTTCCTAATCTTTCTGTTCAAGCGCCATCTAC”, the binding signal is 7.73 RPM ratio (pull-down/input).

“GATGATTGTTCTCCCAGCTGATGAATTCACGTGTTCGAGTAAACAAATTTTCCTAATCTTTCTGTTCAAGCGCCATCTAC”: the binding signal was 0.58 RPM ratio (pull-down/input). The same measure for “GATGATTGTTCTCCCAGCTGATGAATTTTCTTGCTCGAGTAAACAAATTTTCCTAATCTTTCTGTTCAAGCGCCATCTAC”: 0.298 RPM ratio (pull-down/input); for “GATGATTGTTCTCCCAGCTGATGAATTACACCTCTCGAGTAAACAAATTTTCCTAATCTTTCTGTTCAAGCGCCATCTAC”: 0.705 RPM ratio (pull-down/input). The same measure for “GATGATTGTTCTCCCAGCTGATGAATTGCCTTTTTCGAGTAAACAAATTTTCCTAATCTTTCTGTTCAAGCGCCATCTAC”: 1.02 RPM ratio (pull-down/input); for “GATGATTGTTCTCCCAGCTGATGAATTACTATTATCGAGTAAACAAATTTTCCTAATCTTTCTGTTCAAGCGCCATCTAC”: 0.758 RPM ratio (pull-down/input); for “GATGATTGTTCTCCCAGCTGATGAATTGCCTTTGTCGAGTAAACAAATTTTCCTAATCTTTCTGTTCAAGCGCCATCTAC”: 0.946 RPM ratio (pull-down/input).
